Screening results as filed in PubChem BioAssay.
Pf growth 48h: P. falciparum growth inhibition at 48 hours (one generation). 5.9% of 310,000 active. Potency, µM (top dose mostly 28.7 µM), for the others: at the top dose activity change, negative = inhibition, most hits filed as inhibitors. P. falciparum luciferase growth in erythrocytes, 48 h; further: potency means the concentration at half of the fitted maximal effect; on the % scale 0 is the no-effect control and ±100 the full control effect
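Firefly luciferase activity from engineered P. falciparum reports growth; inhibitors lower the luminescent signal. Cultures contained 2% hematocrit erythrocytes at 0.1% final parasitemia.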
Shiga inhibitor: inhibitors of Shiga toxin in Vero cells | inhibition, % at 38.7 µM | Vero cells, Shiga toxin protein synthesis inhibition reporter | AID 2315 | 9.2% of 290,000 active; in the data active means inhibition mostly above about 28%, no sharp cut-off; inactive means mostly below about 43%; further: 0% is about no effect
Cycloheximide cs: counter-screen hit for Shiga toxin inhibitors, cycloheximide; max response, %; 12% of 300,000 active; cell reporter, cycloheximide protein synthesis inhibition counterscreen; in the data active means max response mostly above about 13%, no sharp cut-off; inactive means mostly below about 14%; further: read at 38.3 µM for the half of the compounds with a filed dose; 0% is about no effect
Pf growth 96h: inhibits malaria parasite growth, 96 h | 6.9% of 320,000 active | AID 504834 | Potency, µM (doses to about 28.7 µM), for inactives: at the top dose activity change, negative = inhibition, usual class: inhibitors | P. falciparum luciferase reporter growth, 96 h; further: potency means the concentration at half of the fitted maximal effect; on the % scale 0 is the no-effect control and ±100 the full control effect
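Two-generation exposure (96 h) targets delayed-death phenotype. Reporter parasites carrying integrated firefly luciferase, in red cells at 2% hematocrit and 0.05% parasitemia final, kept at 37 C, 5% CO2; luminescence loss indicates inhibition.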
NS1 inh: blocks influenza NS1 protein function; Potency, µM (highest dose often 46.1 µM), for the others: top-dose activity, positive = more growth; 0.4% of 270,000 active; calls by dose curve; further: potency means the concentration at half of the fitted maximal effect; actives are rising curves; nearly all actives have a fitted effect of over 50% in size
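Growth recovery, yeast-based: influenza A NS1 expressed in S. cerevisiae causes slow growth, and suppressors are detected by OD600. The parent strain without NS1 is used as positive control.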
Starred values were filed as active, the others as inactive; [ ] = dose if it differs, or a comment. Hits are enriched below; roughly 21% of the tested compounds scored in any of these assays. Unless noted, the call rests on the fitted dose curve; in most records, active means well fitted inhibition curve with a large enough effect; inconclusive means small, poorly fitted or top-dose-only effect, or another doubt; inactive means no such curve, though single readings can be large or run the other way.

For Cc1ccccc1OCCn1ccnc1 the results were Pf growth 48h 7.6%, Shiga inhibitor -4.1, Cycloheximide cs 37.5*, Pf growth 96h inconclusive and NS1 inh -6.7%.
`Nc1nc(N)c2[nH]cnc2n1` (tested in a mixture with another compound) gave NS1 inh -2.8%.
Screening O=C(/C=C/c1cccc(Cl)c1)Nc1ncccn1 returned Pf growth 48h 120.7%, Shiga inhibitor 54.6*, Cycloheximide cs 15.2, Pf growth 96h inconclusive and NS1 inh -12.0%.
Cc1cccc(NC(=O)CN2C(=S)NC(C)(C)CC2C)c1 (stereo unspecified) was read as Pf growth 48h -3.1%, Shiga inhibitor -4.2, Cycloheximide cs -2.1, Pf growth 96h 10.4µM* and NS1 inh -5.0%.
Cn1ncc([N+](=O)[O-])c1C(=O)Nc1ccc(-c2nc3ccccc3[nH]2)cc1 was read as Pf growth 48h inconclusive, Shiga inhibitor 48.1*, Cycloheximide cs 41.9*, Pf growth 96h inconclusive and NS1 inh -20.3%.
Cc1cccc(-c2nnc(SCCC(=O)N3CCOCC3)o2)c1 was read as Pf growth 48h 39.8%, Shiga inhibitor 50.3, Cycloheximide cs 9.0, Pf growth 96h inconclusive and NS1 inh -2.5%.
For Cc1cccc(C)c1OCCCCN1CCNCC1 the results were Pf growth 48h inconclusive, Shiga inhibitor -15.2, Cycloheximide cs -1.1, Pf growth 96h 24.7% and NS1 inh 26.6%.
Screening CCS(=O)(=O)N1Cc2ccccc2CC1C(=O)Nc1ccc(OC)cc1 (stereo unspecified) returned Pf growth 48h -26.4%, Shiga inhibitor 47.5, Cycloheximide cs 35.2* and Pf growth 96h -2.7%[5.75 µM].
For C=C(C)Cc1c(C)c(C#N)c2nc3ccccc3n2c1NCCCN(C)C the results were Pf growth 48h inconclusive, Shiga inhibitor 11.0, Cycloheximide cs -1.6, Pf growth 96h 9.28µM* and NS1 inh -4.5%.
`COc1ccccc1CNc1ncccc1[N+](=O)[O-]` gave Pf growth 48h -17.8%[0.00184 µM], Shiga inhibitor -3.1, Cycloheximide cs 1.1, Pf growth 96h inconclusive and NS1 inh -3.9%.
Screening Cc1nc(Nc2ccc(Cl)cc2)c(C#N)c(=O)[nH]1 returned Pf growth 48h 0.5%, Cycloheximide cs -5.8, Pf growth 96h inconclusive and NS1 inh 7.0%.
For CN(c1ccc(C(=O)Nc2cccc(O)c2)cc1)S(=O)(=O)c1ccccc1 the results were Pf growth 48h -5.0%, Shiga inhibitor 21.3, Cycloheximide cs 18.6*, Pf growth 96h -23.3% and NS1 inh -11.3%.
Screening O=C(Nc1cccc2nsnc12)c1cccnc1 returned Pf growth 48h 9.7%, Shiga inhibitor -8.9, Cycloheximide cs -1.6, Pf growth 96h 14.4% and NS1 inh 3.7%.
`N#CCOC(=O)/C=C/c1ccc2c(c1)OCO2` gave Pf growth 48h 1.3%, Shiga inhibitor 66.6, Cycloheximide cs 22.1*, Pf growth 96h -18.9% and NS1 inh -1.9%.
`N=c1c2ccccc2nnn1-c1cccc(C(F)(F)F)c1` gave Pf growth 48h 13.1µM*, Shiga inhibitor 19.7, Cycloheximide cs 24.7, Pf growth 96h inconclusive and NS1 inh -2.6%.
Screening C[C@]12CC[C@H](O)CC1=CC[C@H]1[C@@H]2CC[C@@]2(C)C(N(CCO)CCO)CC[C@@H]12 (stereo partly specified) returned NS1 inh -7.8%.
For COc1ccc(C2=NO[C@@H]3C(=O)N(c4ccc5c(c4)OCCO5)C(=O)[C@H]23)cc1OC the results were Pf growth 48h 57.8%, Shiga inhibitor 47.9*, Cycloheximide cs 37.6*, Pf growth 96h 19.1% and NS1 inh inconclusive.
Screening O=C(Oc1ccccc1)c1cccc(COC(=O)c2cnccn2)c1 returned Pf growth 48h 16.2%, Shiga inhibitor active, Cycloheximide cs 36.1* and NS1 inh -28.3%.
`Cc1nnc(SCC(=O)Nc2cccc(S(=O)(=O)N3CCCCC3)c2)s1` gave Pf growth 48h -8.9% and Pf growth 96h inconclusive.
`COc1ccc(C(=O)NCc2nnc(SCC(=O)N3CCCCC3)o2)cc1OC` gave Shiga inhibitor 25.1, Cycloheximide cs 2.8, Pf growth 96h 3.29µM* and NS1 inh -2.1%.
`Cc1cc(/C(N)=N/OC(=O)c2ccc(Cl)cc2)no1` gave Pf growth 48h 295.8%, Shiga inhibitor 60.6*, Cycloheximide cs 35.1*, Pf growth 96h inactive and NS1 inh -3.6%.
`C/C(=N\OCc1nc2ccccc2c(=O)n1/N=C/c1cc(C)cc([N+](=O)[O-])c1O)c1ccccc1` gave Pf growth 48h 6.57µM*, Shiga inhibitor 26.9, Cycloheximide cs 21.0*, Pf growth 96h inconclusive and NS1 inh -38.3%.
Screening CC(=O)Nc1ccc(NC(=O)CNC(=O)c2sc3ccccc3c2Cl)cc1 returned Pf growth 48h 0.9% and Pf growth 96h 39.2%.
Cc1ccc(/C(N)=N/OC(=O)CCC2CCCC2)cc1 was read as Pf growth 48h 37.5%, Shiga inhibitor 2.7, Cycloheximide cs -2.6, Pf growth 96h -2.4% and NS1 inh 2.7%.
For Cc1nnc(SCCn2c(N3CCN(c4ccccc4)CC3)nc3c2c(=O)n(C)c(=O)n3C)s1 the results were NS1 inh -43.9%.
`COc1ccccc1-c1nnc(SCc2nc3ccccc3[nH]2)n1C` gave Pf growth 48h -10.8%, Shiga inhibitor -4.2, Cycloheximide cs -2.4 and NS1 inh 11.0%.
For O=C(Cn1nc(C(F)(F)F)cc1C1CC1)NCc1ccccc1F the results were Pf growth 48h -4.1%, Shiga inhibitor -3.5, Cycloheximide cs 0.5, Pf growth 96h 9.4% and NS1 inh -6.6%.
`Cc1ccc2c(CSc3nc4nc(C)cc(C)n4n3)cc(=O)oc2c1` gave Pf growth 48h inconclusive, Shiga inhibitor -19.0, Cycloheximide cs -1.7, Pf growth 96h inconclusive and NS1 inh -5.1%.
Screening COc1ccc(N2CCN(Cc3nc4ccccc4[nH]3)CC2)cc1 returned Pf growth 48h -6.7%, Shiga inhibitor 38.3, Cycloheximide cs 1.5, Pf growth 96h -29.9% and NS1 inh -12.9%.
Screening CCC1(c2ccc(F)cc2)NC(=O)N(CC(=O)N2CCc3ccccc32)C1=O (stereo unspecified) returned Pf growth 48h 11.7µM* and Pf growth 96h 10.4µM*.
